Bioassay records: PubChem BioAssay, National Center for Advancing Translational Sciences (NCATS)
KB-3-1 cytotox: KB-3-1 parental cell cytotoxicity | 400,000 tested, 1.4% active | KB-3-1 viability, CellTiter-Glo ATP luminescence, 72 h | Potency, µM (titrated, usually from 46.1 µM), hits mostly cytotoxic; further: on the % scale 0 is the no-effect control and ±100 the full control effect; nearly all actives have a fitted effect of over 60% in size
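KB-3-1 parental drug-naive adenocarcinoma cells in DMEM/10% FBS, incubated 72 h at 37 C with pin-transferred compounds across a concentration series. Viability by CellTiter-Glo luminescence; concentration-response curves fitted after normalization.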
ELG1 repair inh: blocks ELG1-dependent DNA repair in HEK293T cells | HEK293T ELG1-luciferase reporter, luminescence, 16 h; DNA damage induced by 5-fluorouridine | AID 504467 | Potency, µM (highest dose often 46.1 µM), without a hit: top-dose activity change, negative = inhibition, most hits filed as inhibitors | 330,000 tested, 2.3% active; further: on the % scale 0 is the no-effect control and ±100 the full control effect; nearly all actives have a fitted effect of over 55% in size
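HEK293T cells expressing luciferase-tagged ELG1 (2,000/well) received 5-Fluorouridine plus compound or DMSO for 16 hr at 37 °C. Luciferase was read by ONE-Glo luminescence after 30 min at room temperature.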
MCF10A rerep: inducers of DNA re-replication in MCF 10A breast cells. MCF 10A DNA re-replication, Hoechst nuclear intensity, 48 h. Potency, µM (series often up to 46.1 µM), without a hit: at the highest dose activity, positive = re-replication, actives largely listed as activators. 350,000 tested, 2.9% active; further: % of control where 0% means no effect; nearly all actives have a fitted effect of over 50% in size
KB-V1 cytotox: kills drug-selected multidrug resistant KB-V1 cells; KB-V1 MDR cells viability, CellTiter-Glo, 72 h; Potency, µM (top dose mostly 46.1 µM), most hits filed as cytotoxic; 400,000 tested, 3.4% active; AID 1347076; further: on the % scale 0 is the no-effect control and ±100 the full control effect; nearly all actives have a fitted effect of over 60% in size
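Luminescent ATP read-out (CellTiter-Glo, 10 min) measures survival of drug-selected KB-V1 MDR cells after 72 h, 37 degrees C compound exposure. Medium: phenol-red-free DMEM, 10% FBS. Values from fitted concentration-response curves.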
SW480 rereplic: DNA re-replication induction in SW480 cells; Potency, µM (titrated, usually from 46.1 µM), inactives show at the highest dose re-replication activation, actives largely listed as activators; AID 624297; 340,000 tested, 1.8% active; SW480 DNA re-replication, Hoechst DNA content imaging, 48 h; further: % of control where 0% means no effect; nearly all actives have a fitted effect of over 55% in size
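DNA re-replication was detected as more nuclei of elevated Hoechst intensity after 48 hr exposure to compound (23 nL pinned per well of 250 cells).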
The depositor's hits bear a star; i = inactive; ? = inconclusive; . = not tested or not shown; [ ] = remark or other dose. A selection: hits, their analogues and other compounds. The true share with any hit is near 8.2%. The call rests on the fitted dose curve; in most records, active means well fitted curve in the direction sought with a large enough effect; inconclusive means small, poorly fitted or top-dose-only effect, or another doubt; inactive means no such curve, though single readings can be large; an effect the other way counts as inactive or inconclusive. Potency means the concentration at half of the fitted maximal effect.

SMILES | KB-3-1 cytotox | ELG1 repair inh | MCF10A rerep | KB-V1 cytotox | SW480 rereplic
N#CCSc1nc2ccc(N3CCCCC3)cc2c(=O)n1Cc1ccccc1 | i | 2% | 16µM* | ? | 21µM*
COc1ccc([C@H]2CC(=O)C=C(c3ccc(OC)c(OC)c3)C2)cc1 | i | ? | 9.2µM* | i | -7%
CC(=O)N1CCSc2ccc(S(=O)(=O)NCCc3ccc(Cl)cc3)cc21 | i | ? | 12% | i | -20%
Nc1c(C(=O)c2ccc(Cl)cc2)sc2nsc(SCCN3CCOCC3)c12 | i | 0% | ? | i | ?
CCOC(=O)C1=C(O)CSC1=Nc1cccc2ccccc12 | i | 0% | 3% | 23µM* | -41%
O=C(Nc1ccon1)c1nc[nH]c1C(=O)N1CCN(c2ccccc2)CC1 | i | 0% | -1% | i | -33%
COC(=O)c1ccc(/C=C2\Oc3ccccc3NC2=O)cc1 | i | ? | 6.5µM* | ? | ?
CC(=O)NC12CC3CC(C1)CC(C(=O)Nc1cccc(S(=O)(=O)N4CCCCCC4)c1)(C3)C2 | i | . | 15% | 15µM* | 0%
Cc1ccc2ccc[n+](Cc3ccccc3)c2c1 | 5.2µM* | 5% | 4% | i | 11%
CCOc1cc(C(=O)Nc2cc(C)ccc2OC)ccc1OCC(=O)N1CCCCC1 | i | -7% | -35% | 7.3µM* | -147%
Cc1ccc(S(=O)(=O)N2CCOCC2)cc1NC(=O)CNc1ccccc1N1CCCC1=O | i | 17% | -2% | i | -7%
COC(=O)c1cnn2c(C(F)(F)F)cc(-c3ccccc3)nc12 | i | ? | -5% | i | -5%
Cc1cccc(-n2nnc(-c3nc(-c4cccs4)no3)c2N)c1 | i | . | . | i | .
CC1(C)Cc2c(sc(/N=C/N3CCCC3)c2C#N)C(C)(C)N1 | i | ? | 1% | ? | -8%
Cc1ccc(Nc2c(-c3ccc(N(C)C)cc3)nc3ccccn23)cc1 | i | . | . | i | .
CCc1ccc(OCC(=O)Nc2ccc3[nH]ncc3c2)cc1 | i | -23% | 18% | i | ?
COc1ccc(S(=O)(=O)N2CCCC(C(=O)Nc3cccnc3)C2)cc1Cl (centres undefined) | 16µM* | 23µM* | ? | ? | -2%[9.22 µM]
CC(C)c1nnc(NC(=O)c2nc(S(=O)(=O)Cc3ccccc3F)ncc2Cl)s1 | ? | ? | 0.73µM* | i | 12%
Cc1nn2c(=O)[nH]cnc2c1Cl | ? | . | . | i | .
Cc1cccc(N(CC(=O)Nc2ccc(F)cc2)S(C)(=O)=O)c1 | i | -3% | -1% | 16µM* | 6%
Cc1ccc(-c2noc(C(C)NS(=O)(=O)c3ccc(C)cc3)n2)cc1 (centres undefined) | i | . | . | i | .
O=C(NCc1cccc(F)c1F)C1CCC(=O)N(C2CCCCCC2)C1 (centres undefined) | . | 3% | 5% | . | 0%
CCOC(=O)c1c(NC(=O)CSc2nc3c(c(=O)n(C)c(=O)n3C)n2CC)sc(C)c1C | i | 5% | 18% | 9.2µM* | -1%
CC(=O)Nc1cccc(NC(=O)C(=O)NCC(c2ccco2)N2CCc3ccccc3C2)c1 (centres undefined) | i | -8% | -2% | ? | -3%
N#C/C(=C/c1ccc(N2CCCCCC2)o1)c1ccc(Cl)cc1 | i | ? | 2.9µM* | i | 13µM*
SMILES | KB-3-1 cytotox | ELG1 repair inh | MCF10A rerep | KB-V1 cytotox | SW480 rereplic
COc1cc(CNC(=O)C2CCCCN2S(=O)(=O)c2ccc(F)cc2)cc(OC)c1OC (centres undefined) | i | . | . | ? | .
CC(C)OC(=O)CSc1nc(N2CCOCC2)c2c(c1C#N)CC(C)(C)OC2 | i | ? | ? | i | -5%
CN1CCN(C(=S)NC(=O)c2ccc(S(=O)(=O)N3CCOCC3)cc2)CC1 | i | 2% | 3% | i | -35%
COc1ccc(Nc2ccncc2[N+](=O)[O-])cc1 | ? | 5.8µM* | 12% | i | -1%
N#Cc1c2c(c(Nc3ccc(F)cc3)n3c1nc1ccccc13)CCCC2 | ? | . | ? | i | 7%
COc1ccc(C(=O)N/N=C(\C)c2ccccn2)cc1OC | ? | ? | ? | 2.3µM* | ?
O=S(=O)(Nc1cccc2[nH]ncc12)c1cccs1 | i | 3% | -6% | i | -12%
O=C(CCCCCNc1nc(=S)[nH]c2ccccc12)NCCc1c[nH]c2ccccc12 | i | 18µM* | ? | ? | 0%
COc1cc2nc(C3CCC3)nc(N3CCN(c4ccccn4)CC3)c2cc1OC | ? | 10µM* | ? | ? | 1%
COc1ccc(/C=N/Nc2nnc(-c3ncc[nH]3)c3ccccc23)cc1 | i | ? | 9% | ? | 2%
COC(=O)CSc1ccc(S(=O)(=O)N2CCCCCC2)cc1[N+](=O)[O-] | i | 10µM* | 1% | ? | -15%
COc1ccc(CCNC(=O)C2CC(c3ccc(C(F)(F)F)cc3)=NO2)cc1 (centres undefined) | i | -2% | -6% | i | -8%
CCOC(=O)C1CCN(C(=O)COC(=O)c2cccc(NS(=O)(=O)c3ccccc3)c2)CC1 | i | . | -3% | i | -13%
COc1cc(-c2nnc(-c3ccco3)o2)ccc1OCc1ccccc1 | ? | -16% | 16% | 4.1µM* | 19%
COc1cc(-c2cnc3c(NC=O)cc(-c4ccccc4Cl)cn23)cc(OC)c1OC | 1µM* | . | . | 3.3µM* | .
Cc1ccc(C(=O)/C=C/c2ccc(-c3ccccc3[N+](=O)[O-])o2)cc1 | i | 2% | -2% | i | -1%
O=Nc1c(O)[nH]c2ccc(Cl)c(Cl)c12 | 0.41µM* | . | 18% | ? | 1%
COc1cccc(N/C(SCc2ccccc2F)=C(/C#N)C(=O)NCc2cccs2)c1 | i | -16% | ? | 16µM* | ?
COc1ccc(CN(C)C[C@H]2OCCCC[C@@H](C)Oc3ccc(NC(=O)c4ccccc4)cc3C(=O)N([C@H](C)CO)C[C@@H]2C)cc1 | i | . | . | i | .
CCOc1ccc(-n2c(SCc3cc(=O)oc4cc(C)ccc34)nnc2-c2cccnc2)cc1 | i | -7% | 1% | ? | 2%
N#Cc1c(N)n(CCc2ccc(F)cc2)c2nc3ccccc3nc12 | i | -5% | ? | i | 15µM*
O=C1C=C(c2cccc3c2Oc2ccccc2S3)C[C@@H](c2ccc(Cl)cc2)C1 | ? | 21µM* | -14% | i | 9%
CCOC(=O)c1c(C)oc2cc(Br)c(OC(=O)N3CCOCC3)cc12 | i | 23µM* | -4% | i | -6%
